Results from ChEMBL document CHEMBL3433997, “St. Jude Leishmania screening dataset” (2016).

Tests used:
Type in all cases: functional
[1] = target: Solute carrier family 2, facilitated glucose transporter member 1 (Homo sapiens) (UniProt P11166); assay: ST_JUDE_LEISH: Cytotoxicity at 2uM final concentration against transgenic Leishmania Mexicana promastigotes LmGLUT1 that are glucose transport deficient and complemented with the human glucose transporter GLUT1. Activity is measured by DNA content using SYBR green in vitro
Sequence of Solute carrier family 2, facilitated glucose transporter member 1 (Homo sapiens) (P11166 whole entry): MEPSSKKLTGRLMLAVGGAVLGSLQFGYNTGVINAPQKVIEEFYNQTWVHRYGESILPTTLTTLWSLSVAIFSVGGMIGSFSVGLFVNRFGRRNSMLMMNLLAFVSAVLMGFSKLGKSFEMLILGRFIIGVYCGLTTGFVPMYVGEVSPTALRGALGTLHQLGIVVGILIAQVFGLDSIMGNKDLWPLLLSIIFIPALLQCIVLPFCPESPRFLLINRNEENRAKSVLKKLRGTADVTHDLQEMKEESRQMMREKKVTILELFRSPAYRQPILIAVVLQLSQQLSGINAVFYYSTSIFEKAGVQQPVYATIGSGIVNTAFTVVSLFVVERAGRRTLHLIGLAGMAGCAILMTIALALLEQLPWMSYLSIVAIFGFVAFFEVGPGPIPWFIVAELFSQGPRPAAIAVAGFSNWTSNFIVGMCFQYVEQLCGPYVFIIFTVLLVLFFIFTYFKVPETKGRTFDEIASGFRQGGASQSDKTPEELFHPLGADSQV

[2] = target: Hexose transporter 1 (Plasmodium falciparum) (UniProt O97467); assay: ST_JUDE_LEISH: Cytotoxicity at 2uM final concentration against transgenic Leishmania Mexicana promastigotes LmPfHT that are glucose transport deficient and complemented with the Plasmodium falciparum hexose transporter. Activity is measured by DNA content using SYBR green in vitro
[3] = target: Glucose transporter (Leishmania mexicana) (UniProt O61059); assay: ST_JUDE_LEISH: Cytotoxicity at 2uM final concentration against transgenic Leishmania Mexicana promastigotes LmGT2 that are glucose transport deficient and complemented with the L. Mexicana glucose transporter 2. Activity is measured by DNA content using SYBR green in vitro

| SMILES | inhibition [1] [%] | inhibition [2] [%] | inhibition [3] [%] |
| --- | --- | --- | --- |
| COc1ccc(CCNCc2cc3c(C(C)(C)C)nn(-c4ccc(Cl)cc4)c3[nH]c2=O)cc1OC | -2.79 | -2.78 | -5.42 |
| O=c1cc(NCCNCc2cccc(-c3ccccc3)c2)[nH]c2ccccc12 | 4.41 | -0.15 | 1.64 |
| O=C(/C=C/c1ccc(Cl)c(Cl)c1)NCCCCCN1CCC(NC(=O)Nc2ccc(C(F)(F)F)cc2)CC1 | 8.19 | 8.67 | 8.81 |
| CCCC[C@H](NC(=O)OC(C)(C)C)C(=O)Nc1ccc(Cc2ccc(NC(=O)[C@H](CCCC)NC(=O)OC(C)(C)C)cc2)cc1 | 4.27 | 4.02 | 4.58 |
| COc1ccccc1NC(=O)Nc1ccc(-c2cccc(-c3nc4ccccc4[nH]3)c2)cc1 | 3 | 2 | 3.27 |
| Cc1[nH]c(C)c(-c2ccc(OCc3cc(F)cc(F)c3)nc2)c(=O)c1Br | 3.26 | 5.62 | 0.58 |
| O=C(CCc1cccnc1)Nc1ccc(-c2cccc(-c3nc4cc(F)ccc4[nH]3)c2)cc1 | 10.7 | 9.99 | 8.65 |
| Cc1ccc(C(C)C)cc1CON1C(=N)N=C(N)NC1(C)C | 11.2 | 10.7 | 10.9 |
| CC(C)Oc1ccc(CCCON2C(=N)N=C(N)NC2(C)C)cc1 | 20.8 | 28.2 | 19 |
| O=C(Nc1ccccc1-c1nc2ccccc2s1)C(Cl)(Cl)Cl | 0.49 | 1.24 | 0.54 |
| Oc1ccc(CCCc2cc(Oc3c(I)cc(CCc4ncc[nH]4)cc3I)ccc2O)cc1 | 1.08 | -0.28 | -1.55 |
| N#Cc1ccc(C(=O)Nc2cccc(-c3ccc(CN4CCCC4)cc3)c2)cc1 | 11.4 | 9.72 | 9.04 |
